Screens deposited in PubChem BioAssay by Sanford-Burnham Center for Chemical Genomics.
The list is not random: actives were taken first. Their share in the collection is about 31%.
CYP2C19 act = human CYP2C19 activators, primary screen, biochemical, luminescence. Cytochrome P450 2C19 (Homo sapiens), P33261. activation factor at 5 µM. recombinant CYP2C19, luciferin-H EGE luminescence; active compounds read high; 0 = fully inhibited enzyme, 1 = untreated enzyme. 96,000 tested, under 10 active. AID 1025, 2008;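 active = activation factor of at least 2 at 5 µM in the primary screen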;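 note: 0 = wells with 2.5 mM tranylcypromine and 1 = vehicle-only wells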
PLAP act = PLAP enzyme activators, biochemical, luminescence, HTS | purified PLAP enzyme, luminescent substrate read-out; active compounds read high | activation fold at 20 µM | actives 1.2% (n = 96,000) | AID 696, 2007; in the data active = activation fold above about 2
Target sequence (P05187 whole entry, looked up): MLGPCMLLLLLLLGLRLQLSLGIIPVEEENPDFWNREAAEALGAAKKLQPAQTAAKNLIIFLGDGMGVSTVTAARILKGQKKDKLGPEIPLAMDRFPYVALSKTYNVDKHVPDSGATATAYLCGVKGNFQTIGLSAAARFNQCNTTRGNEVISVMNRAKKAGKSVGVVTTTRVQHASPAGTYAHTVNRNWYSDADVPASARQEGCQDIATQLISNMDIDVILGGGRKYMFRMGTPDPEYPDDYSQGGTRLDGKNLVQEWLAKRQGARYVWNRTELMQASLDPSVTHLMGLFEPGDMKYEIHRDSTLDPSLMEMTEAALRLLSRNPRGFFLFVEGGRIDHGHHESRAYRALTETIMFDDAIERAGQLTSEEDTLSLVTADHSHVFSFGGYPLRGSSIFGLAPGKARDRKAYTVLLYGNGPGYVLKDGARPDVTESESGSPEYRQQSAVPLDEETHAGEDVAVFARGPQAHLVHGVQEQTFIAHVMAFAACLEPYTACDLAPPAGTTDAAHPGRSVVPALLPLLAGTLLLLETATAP
CYP2C19 inh = blockers of cytochrome P450 2C19 activity – biochemical, luminescence, ADME assay, primary screen; actives 21% (n = 96,000); P33261; CYP2C19 Supersomes, luciferin-H EGE luminescence, 30 min; inhibition, % at 5 µM; AID 778, 2007;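 active = CYP2C19 inhibition above a set limit at 5 µM in the primary screen, cut at about 50% in these data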;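 note: plate controls were negative control wells for no effect and 2.5 mM tranylcypromine positive control for full effect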
CYP2C9 act = human CYP2C9 activators, primary screen, biochemical, luminescence. Cytochrome P450 2C9 (Homo sapiens), P11712. actives 1.4% (n = 96,000). activation factor at 5 µM. AID 1024, 2008. recombinant CYP2C9, luciferin-H conversion; active compounds read high; factor 1 = untreated enzyme, 0 = blocked;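 active = activation factor of 2 or more for CYP2C9 at a 5 µM dose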;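 note: 0 = sulfaphenazole-blocked wells and 1 = vehicle-only wells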
CYP2C9 inh = blockers of cytochrome P450 2C9 activity – biochemical, luminescence, ADME assay, primary screen | inhibition, % at 5 µM | CYP2C9 Supersomes, luciferin-H conversion | AID 777, 2007 | actives 20% (n = 96,000) | P11712;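 active = blocking of liver enzyme CYP2C9 beyond about 50% at 5 µM, limit read from the data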
* marks the source's active call; other numbers are inactive results; nt = no result given.

SMILES	CYP2C19 act	PLAP act	CYP2C19 inh	CYP2C9 act	CYP2C9 inh
Cc1cc2c(cc1C)NC1(C(=O)Nc3ccccc31)C1=C(CC(C)(C)CC1=O)N2 (stereo unspecified)	1.1	1.4	-11	1.2	-24
OC1CCN(c2c3c(nc4cc(-c5cccc(F)c5)nn24)CCCC3)CC1	0.7	1.5	29	0.6	42
O=C(Cn1c(=O)c2c(ncn2Cc2ccccc2)n(Cc2ccccc2)c1=O)N1CCCC1	0.3	1.4	67*	0.5	49
COc1ccc(N(CC(=O)Nc2ccc(C)cn2)S(=O)(=O)c2c(C)nn(C)c2C)cc1	0.1	1.6	86*	0.2	84*
COc1nc(C#N)nc(N(C)C)n1	1.1	1	-7	1.1	-8
Cc1ccc(C(=O)O/N=C(\N)c2ccc(Br)cc2)cc1C	0.9	0.9	5	1.5	-46
Cc1cc2nc(-c3ccc(NC(=O)C(C)C)cc3)oc2cc1C	1	0.9	2	1.4	-35
CCCS(=O)(=O)N1CCN(C(=O)c2cc(OC)cc(OC)c2)CC1	0.3	1.1	71*	0.9	11
COC(=O)c1cc(OC)c(OC)cc1NC(=O)c1ccccc1	1	0.9	1	0.8	17
CCOP(=O)(c1c(F)c(F)c(F)c(F)c1F)C1(O)CCCCC1 (stereo unspecified)	1	0.8	-5	1.1	-14
CCCn1c(CNC(=O)c2ccccc2)nc2ccccc21	0.4	0.9	61*	1	0
CN1CC2=Cc3ccccc3OC23Oc2ccccc2C=C3C1	0.5	1.4	54*	0.4	58*
Cc1cc(C)c(S(C)(=O)=O)c(Sc2ccc(Cl)cc2)n1	0.5	1	45	0.3	65*
Cn1c(SCC(=O)Nc2ccc3c(c2)OCCO3)nnc1-c1ccccn1	1	0.9	-5	1	-2
CCCc1cc(N2CCCC(C(=O)NCC)C2)n2ncnc2n1 (stereo unspecified)	1	0.8	-1	1	4
CCC1CCCCN1C(=O)CSc1nnc(-c2c[nH]c3ccccc23)o1 (stereo unspecified)	0.1	1	91*	1.6	-62
Cc1csc(NC(=O)CCC(=O)N(CC(=O)NC2CCCC2)Cc2ccco2)n1	1	1.2	-4	1	0
NC(=O)c1ccc(-n2nnnc2SCC(=O)Nc2ccccc2-c2ccccc2)cc1	0.6	0.9	37	0.8	24
Cn1cccc1Cc1nnc(SCC(=O)Nc2ccc(Cl)cc2)n1-c1ccc(F)cc1	0.5	1.6	54*	0.4	58*
CC(C)C(NS(=O)(=O)c1ccc(Br)s1)C(=O)O (stereo unspecified)	1.1	1.1	-6	1.1	-10
CC(=O)Nc1cc(C(F)(F)F)ccc1Oc1cccc(Br)c1	0	1.1	98*	0.4	58*
CCCC(=O)N(c1ccc2oc(=O)sc2c1)S(=O)(=O)c1ccccc1	0.6	1	44	0.6	35
CON1C(=O)CN(C(C)=O)C1c1ccc(Cl)cc1Cl (stereo unspecified)	0.5	0.9	54*	1.5	-52
COc1ccc(SCC(=O)c2cc(C)c(OC(=S)N(C)C)c(C)c2)cc1	0.1	1.3	87*	0.6	45
CCn1nc(NC(=O)c2cccnc2)c2cc3ccccc3nc21	0.7	0.9	32	0.4	62*
SMILES	CYP2C19 act	PLAP act	CYP2C19 inh	CYP2C9 act	CYP2C9 inh
CC1=CC(C)C2C(=O)N(CCC[N+](C)(C)C)C(=O)C2C1 (stereo unspecified)	0.9	0.9	6	0.9	11
CC(=O)C1C(=O)C=C(c2ccco2)CC1c1ccccc1 (stereo unspecified)	0.9	1.6	5	0.6	42
Cc1cc(C)c(S(=O)(=O)/N=C2\C=CC(=O)C(Cl)=C2)c(C)c1	0.5	1.6	51*	0.8	16
CCN1C(=O)c2cccc3c(S(=O)(=O)Nc4ccc(OC)cc4OC)ccc1c23	0.2	1.1	78*	0	96*
CCC(SC1=NCCS1)C(=O)Nc1nnc(-c2ccccc2OC)s1 (stereo unspecified)	1	1.2	-3	0.8	16
CC1(C(=O)NC2CCCCCCC2)CCC(=O)N1Cc1cccnc1 (stereo unspecified)	0.9	1.1	14	0.8	16
CC12CCC(c3c(C(=O)O)nn(-c4ccccc4)c31)C2(C)C (stereo unspecified)	1.2	1.1	-18	1.1	-12
CN(C1CCCCC1)S(=O)(=O)c1ccc(S(=O)(=O)N2CCN(C(=O)c3ccccc3F)CC2)cc1	0.9	0.9	8	1	4
CS(=O)(=O)N(CC(=O)N1CCCC1)c1ccc2c(c1)OCCO2	0.8	1.1	23	0.7	25
O=C1c2ccccc2C(=O)N1C/C=C/CN1C(=O)c2ccccc2C1=O	1	0.8	-2	1	2
COc1cccc(C(=O)Nc2cccc(OCC(=O)O)c2)c1	0.3	1.1	70*	0.6	36
Cc1csc(NC(=O)C2CCN(S(=O)(=O)c3ccc4c(c3)oc(=O)n4C)CC2)n1	0.7	1.1	25	1.3	-28
CN(C)S(=O)(=O)c1cccc(-c2nnc(SCc3cc(Cl)cc4c3OCOC4)n2N)c1	0.6	1.5	43	0.2	82*
COC(=O)c1c(C)oc2ccc(N(C(=O)c3ccncc3)S(=O)(=O)c3ccc(C)cc3)cc12	0	1.7	100*	0	98*
Cc1ccc(-c2nc3cc(Cl)ccc3o2)cc1	0.7	0.9	26	0.6	36
COc1ccccc1N(CC(=O)NC1CCCC1)C(=O)CCC(=O)Nc1cc(C)on1	0.4	1.4	63*	0.3	65*
COCC(=O)Nc1ccc(C)c(Cl)c1	0.8	1.1	23	1.1	-11
CCCC(=O)Nc1cc(OC)c(NC(=O)NC2CCCCC2)cc1OC	1	1.2	-2	0.9	6
CCCOc1cc(N(CC)CC)ccc1/C=C(/C#N)c1nc2ccc(C)cc2[nH]1	0.8	0.8	22	0.4	58*
COc1cccc(CNC(=O)CN(C)S(=O)(=O)c2cnc[nH]2)c1	0	0.9	99*	0.2	79*
C=CCOc1cccc(C2c3c(oc4ccccc4c3=O)C(=O)N2c2ccccn2)c1 (stereo unspecified)	0.6	0.8	38	0.6	38
c1coc(CNc2c3c(nc4ncnn24)CCC3)c1	1.1	0.9	-7	0.1	88*
Cc1[nH]nc2c1C(CCc1ccccc1)C(C#N)=C(N)O2 (stereo unspecified)	0.3	1.1	74*	0.7	32
Cc1cccc(OCCC(=O)NCC(c2ccco2)N2CCCCC2)c1 (stereo unspecified)	0.7	1.4	34	0.9	11
